This is part of a sample that, as a whole, favours compounds with a hit. Of some 83,000 tested, about 20% had one in any assay.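 Note: values are percent growth. 100 is the growth of untreated cells, values between 100 and 0 indicate rising inhibition; between -100 and 0 indicates cell death.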 The source made the active and inactive calls. The calls were made as follows: active = growth percent below 10; inactive = the rest.

This assay deals with HL-60(TB) leukemia. Description: NCI-60 one-dose screen, 48 h (100 = growth as untreated, 0 = no growth, -100 = all killed). The following applies: 10 µM unless noted.
Turning to `COC(=O)[C@@]1(C)CC[C@]2(C)CC[C@]3(C)C(=CC(=O)[C@@H]4[C@@]5(C)Cc6c(n(CC#CCN7CCN(C)CC7)c7ccccc67)C(C)(C)[C@@H]5CC[C@]43C)[C@@H]2C1`, the growth is 3.4% (active).
With `CC(=O)N(O)CCCCCNC(=O)CCC(=O)N(O)CCCCCNC(=O)CCC(=O)N(O)CCCCCN(CCCCCCCCCC[P+](c1ccccc1)(c1ccccc1)c1ccccc1)CCCCCCCCCC[P+](c1ccccc1)(c1ccccc1)c1ccccc1`, the growth is -25.7% (active).
Next, `Cc1cc(-c2ccc3nc(N)sc3c2)nc2ccc3[nH]ncc3c12`: 25.8% (inactive).
Next, `CN(C)CCCOc1c2ccc(Cl)cc2nc2c1oc1ccccc12`: -19.3% (active); `CCOC(=O)c1c(NC(=O)c2ccc(C(F)(F)F)cc2)sc2c(CN3CCN(C)CC3)c(O)ccc12`: -36.8% (active); `Clc1nc2ccccc2nc1-c1nnc(C2CCCCC2)o1`: 66.6% (inactive).
Turning to `CCCCCCCCNC(=O)c1ccc(Cn2c(CCCC)nc3c(N)nc4ccccc4c32)cc1`, the growth is -57.6% (active).
In the case of `Oc1ccc(CSc2nnc(-c3ccc(Br)cc3)n2-c2ccccc2)c2cccnc12`, the growth is 27.5% (inactive).
Take `O=C(CCCCCCNC(=O)C(O)(O)C(F)(F)F)Nc1ncc(-c2ccccc2)s1`: the growth was 11.2% (inactive).
For `CC(C)(C)OC(=O)Nc1ccc(-c2cccc(Oc3ccc4nnc(Cl)n4n3)c2)cc1`, the growth is 64% (inactive).
Under `CCOc1cccc(-c2nc3sccn3c2-c2ccnc(S(C)(=O)=O)n2)c1` stands 36.9% (inactive).
Under `CC(=O)N1N=C(c2cccc(-n3cccc3)c2)CC1c1cccc(F)c1` (configuration not stated) stands 108% (inactive).

Source of the values: PubChem BioAssay (NCI).
